For eight compounds, growth results are on record in PubChem BioAssay (NCI).

Test systems include HCT-15 colon; HT29 colon; SNB-75 CNS; SNB-19 CNS; U251 CNS; PC-3 prostate; SK-MEL-5 melanoma; UACC-62 melanoma; LOX IMVI melanoma; SK-MEL-28 melanoma; EKVX NSCLC; SN12C renal; UO-31 renal; TK-10 renal; ACHN renal; CAKI-1 renal; A498 renal; CCRF-CEM leukemia; MOLT-4 leukemia.
Holding throughout (test): NCI-60 one-dose screen, 48 h (100 = growth as untreated, 0 = no growth, -100 = all killed)
Holding throughout (conditions): 10 µM unless noted

This is part of a sample that, as a whole, favours compounds with a hit. Of some 83,000 tested, about 20% had one in any assay.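 Percent growth is the endpoint: 0 to 100 indicates growth inhibition (40 means 60% inhibition), 0 means no net growth, and negative values indicate cell death.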 A number with no mark means an inactive call. Active and inactive are the calls of the source. The calls were made as follows: active = growth percent below 10; inactive = the rest.

With `CCN(CCO)CCCOc1ccc2c(Nc3cc(CC(=O)Nc4cccc(F)c4)[nH]n3)ncnc2c1`, the growth with HCT-15 colon is 52.5%; with HT29 colon, -1.18% (active); in the experiment with SNB-75 CNS it was 76.3%; in the experiment with SNB-19 CNS it was 39.1%; in the experiment with U251 CNS, 39.8%; in the experiment with PC-3 prostate, 62.6%. Moreover, the growth in the experiment with SK-MEL-5 melanoma is 63.3%; in the experiment with UACC-62 melanoma, -4.86% (active); with LOX IMVI melanoma it was 17.8%; with SK-MEL-28 melanoma it was -6.81% (active); with EKVX NSCLC, 51.8%; in the experiment with SN12C renal, 46.9%. In addition, the growth is 50.4% in the experiment with UO-31 renal; 31.5% in the experiment on TK-10 renal; 48.9% in the experiment with ACHN renal; 35.4% in the experiment on CAKI-1 renal; 47.4% in the experiment on A498 renal; 40.3% in the experiment with CCRF-CEM leukemia. In addition, the growth in the experiment on MOLT-4 leukemia is 36.3%.
With `Cn1cc(-c2[nH]c3cc(NC(=O)[C@H](N)C4CCCCC4)cc4c3c2C=NNC4=O)cn1`, the growth with HCT-15 colon is 20.1%; with HT29 colon it was -11.1% (active); in the experiment with SNB-75 CNS it was -70.2% (active); in the experiment with SNB-19 CNS, -24.4% (active); in the experiment on U251 CNS it was -83.3% (active); in the experiment with PC-3 prostate it was 7.2% (active). The growth in the experiment on SK-MEL-5 melanoma was -36.6% (active); in the experiment with UACC-62 melanoma it was 26.1%; in the experiment on LOX IMVI melanoma it was -73.4% (active); in the experiment with SK-MEL-28 melanoma, -70% (active); with EKVX NSCLC, 33.1%; with SN12C renal, -11.5% (active). The growth was -13.6% (active) in the experiment with UO-31 renal; 17.1% with TK-10 renal; 4.51% (active) in the experiment with ACHN renal; 9.72% (active) in the experiment on CAKI-1 renal; -43.7% (active) with A498 renal; -29.4% (active) in the experiment on CCRF-CEM leukemia. Further, the growth in the experiment on MOLT-4 leukemia was -36.8% (active).
Turning to `O=C(Nc1cccc(Cl)c1)Nc1ncc(CCNc2ncnc3ccsc23)s1`, the growth with HCT-15 colon was 22.9%; with HT29 colon, 19.7%; in the experiment with SNB-75 CNS, 25.6%; in the experiment on SNB-19 CNS, 64.9%; in the experiment on U251 CNS it was 38.4%; in the experiment on PC-3 prostate, 8.62% (active). In addition, the growth was -52% (active) in the experiment on SK-MEL-5 melanoma; -24.7% (active) in the experiment on UACC-62 melanoma; 16.4% with LOX IMVI melanoma; 33.5% in the experiment with SK-MEL-28 melanoma; 34.5% in the experiment on EKVX NSCLC; 53.7% in the experiment with SN12C renal. Besides, the growth with UO-31 renal is 27.5%; in the experiment on TK-10 renal, 28.9%; with ACHN renal it was 26.8%; in the experiment with CAKI-1 renal, 21.7%; in the experiment with A498 renal, 29.3%; in the experiment on CCRF-CEM leukemia, 10.1%. In the experiment with MOLT-4 leukemia, the growth is -4.94% (active).
As to `CC(C)c1cc(CNc2nc(Nc3cc(C4CC4)[nH]n3)cc(N3CCN(C)CC3)n2)on1`, the growth in the experiment with HCT-15 colon is 6.83% (active); in the experiment on HT29 colon, 0.12% (active); in the experiment on SNB-75 CNS, -64.2% (active); in the experiment with SNB-19 CNS, 13.4%; in the experiment with U251 CNS it was 1.02% (active); in the experiment on PC-3 prostate it was 4.54% (active). Further, the growth was -24.2% (active) in the experiment with SK-MEL-5 melanoma; -63.5% (active) in the experiment with UACC-62 melanoma; -58.4% (active) with LOX IMVI melanoma; -13.9% (active) in the experiment with SK-MEL-28 melanoma; 7.39% (active) with EKVX NSCLC; 9.72% (active) in the experiment with SN12C renal. Further, the growth in the experiment with UO-31 renal was -2.19% (active); in the experiment on TK-10 renal it was -16.4% (active); in the experiment on ACHN renal it was 8.49% (active); with CAKI-1 renal, 4.85% (active); in the experiment on A498 renal, -78.5% (active); with CCRF-CEM leukemia it was 8.07% (active). For the same compound, in the experiment with MOLT-4 leukemia, the growth was 0.889% (active).
With `O=C(CNc1nc2ccccc2s1)Nc1ccc(-c2nc3ccccc3s2)cc1`, the growth is 105% with HCT-15 colon; 109% with HT29 colon; 99% in the experiment on SNB-75 CNS; 100% in the experiment with SNB-19 CNS; 89.1% with U251 CNS; 95% in the experiment with PC-3 prostate. The growth in the experiment with SK-MEL-5 melanoma was 103%; with UACC-62 melanoma, 94.6%; in the experiment with LOX IMVI melanoma, 75.8%; in the experiment with SK-MEL-28 melanoma, 113%; in the experiment on EKVX NSCLC it was 110%; in the experiment on SN12C renal it was 103%. Further, the growth was 80.5% in the experiment on UO-31 renal; 96.7% in the experiment with TK-10 renal; 107% in the experiment with ACHN renal; 100% with CAKI-1 renal; 93.8% with A498 renal; 111% with CCRF-CEM leukemia. Moreover, the growth in the experiment with MOLT-4 leukemia was 84.2%.
For the compound `COc1cc2c(Nc3ccc(Br)cc3F)ncnc2cc1OCC1CCN(C)CC1`, the growth with HCT-15 colon is 11.6%; in the experiment on HT29 colon, 5.35% (active); in the experiment on SNB-75 CNS it was -59.8% (active); in the experiment on SNB-19 CNS, 37.6%; with U251 CNS it was 8.98% (active); in the experiment with PC-3 prostate, 39.1%. The growth in the experiment with SK-MEL-5 melanoma is -66.3% (active); in the experiment with UACC-62 melanoma it was -45.8% (active); in the experiment with LOX IMVI melanoma, -45.6% (active); in the experiment with SK-MEL-28 melanoma it was -79.7% (active); with EKVX NSCLC, 35.4%; in the experiment with SN12C renal, 16.9%. Also, the growth with UO-31 renal is -88.3% (active); in the experiment with TK-10 renal it was -4.33% (active); with ACHN renal it was 9.47% (active); in the experiment on CAKI-1 renal, 0.316% (active); with A498 renal, -71.1% (active); with CCRF-CEM leukemia, 14.5%. The growth in the experiment with MOLT-4 leukemia was 18.1%.
With `COC(=O)[C@@H](OC)[C@@H]1Cc2cc3cc(OC4CC(OC5CC(O)C(O)C(C)O5)C(O)C(C)O4)c(C)c(O)c3c(O)c2C(=O)[C@H]1OC1CC(OC2CC(OC3CC(C)(O)C(O)C(C)O3)C(O)C(C)O2)C(O)C(C)O1` (some centres not stated), the growth was 7.16% (active) in the experiment with HCT-15 colon; 3.61% (active) in the experiment on HT29 colon; -79.3% (active) in the experiment with SNB-75 CNS; 4.99% (active) with SNB-19 CNS; 2.62% (active) in the experiment on U251 CNS; -23.3% (active) in the experiment on PC-3 prostate. Further, the growth with SK-MEL-5 melanoma was -69.5% (active); in the experiment on UACC-62 melanoma, -58.5% (active); with LOX IMVI melanoma, -24% (active); with SK-MEL-28 melanoma it was -38% (active); in the experiment with EKVX NSCLC, 9.91% (active); with SN12C renal, 9.04% (active). Besides, the growth with UO-31 renal is -9.9% (active); in the experiment on TK-10 renal, 13.7%; in the experiment with ACHN renal, 4.79% (active); in the experiment with CAKI-1 renal it was 14.8%; with A498 renal, -42.9% (active); in the experiment with CCRF-CEM leukemia it was 2.91% (active). The growth in the experiment with MOLT-4 leukemia was -9.54% (active).
On to `COC(=O)[C@H](Cc1ccc(O)cc1)NC(=O)[C@@H](OC)[C@@H]1Cc2cc3cc(OC4CC(OC5CC(O)C(O)C(C)O5)C(O)C(C)O4)c(C)c(O)c3c(O)c2C(=O)[C@H]1OC1CC(OC2CC(OC3CC(C)(O)C(O)C(C)O3)C(O)C(C)O2)C(O)C(C)O1` (some centres not stated), for which the growth with HCT-15 colon was 47.5%; with HT29 colon it was 3.68% (active); in the experiment with SNB-75 CNS, -52.5% (active); with SNB-19 CNS, 8.72% (active); in the experiment with U251 CNS, 7.18% (active); in the experiment on PC-3 prostate it was 13.4%. For the same compound, the growth is -53.3% (active) in the experiment with SK-MEL-5 melanoma; -53.1% (active) in the experiment with UACC-62 melanoma; -31.2% (active) in the experiment on LOX IMVI melanoma; -26.6% (active) in the experiment on SK-MEL-28 melanoma; 21.5% in the experiment with EKVX NSCLC; 13.3% in the experiment with SN12C renal. The growth is 18.1% with UO-31 renal; 23.5% in the experiment with TK-10 renal; 4.06% (active) in the experiment with ACHN renal; 69.5% in the experiment on CAKI-1 renal; -63.2% (active) in the experiment with A498 renal; 11.1% in the experiment on CCRF-CEM leukemia. In addition, the growth in the experiment on MOLT-4 leukemia is -1.8% (active).
